Screens from PubChem.
Tb PYK inh – qHTS of Trypanosoma Brucei Inhibitors. pyruvate kinase (Trypanosoma brucei), Q57TT1. AID 624173, 2012. TbPYK enzyme, Kinase-Glo Plus ATP luminescence, 45 min. hit rate 0.12% among 410,000. Potency, µM (highest dose often 76.8 µM), for inactives: at the highest dose activity, negative = inhibition, hits mostly inhibitors; also: nearly all actives have a fitted effect of over 50% in size
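In this concentration-response screen, enzyme-free wells defined baseline while DMSO plates tracked drift. Each reaction combined TbPYK, substrate, compound and 130 uM ADP for 45 min at room temperature. Kinase-Glo Plus luminescence gave the signal.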
FBPA Giardia inh – qHTS Assay for Inhibitors of Fructose-1,6-bisphosphate Aldolase from Giardia Lamblia | Potency, µM (top dose mostly 59.6 µM), for the others: at the highest dose activity, negative = inhibition, hits mostly inhibitors | hit rate 0.71% among 290,000 | purified Giardia FBPA; also: nearly all actives have a fitted effect of over 55% in size
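Giardia FBPA (40 nM reagent) was preincubated 10 min at RT with compound (up to 57.5 uM final), then substrate plus GAPDH/TPI/NAD/arsenate coupling system with diaphorase/resazurin was added; resorufin fluorescence (525/598 nm) was read after 20 min.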
LmPK inhibitor – qHTS Assay for Inhibitors of Leishmania Mexicana Pyruvate Kinase (LmPK) | purified LmPK, Kinase-Glo ATP luminescence, 1 h | Potency, µM (highest dose often 57.5 µM), for inactives: top-dose activity change, negative = inhibition, hits mostly inhibitors | hit rate 0.37% among 290,000
Target sequence (Q27686 whole entry, looked up): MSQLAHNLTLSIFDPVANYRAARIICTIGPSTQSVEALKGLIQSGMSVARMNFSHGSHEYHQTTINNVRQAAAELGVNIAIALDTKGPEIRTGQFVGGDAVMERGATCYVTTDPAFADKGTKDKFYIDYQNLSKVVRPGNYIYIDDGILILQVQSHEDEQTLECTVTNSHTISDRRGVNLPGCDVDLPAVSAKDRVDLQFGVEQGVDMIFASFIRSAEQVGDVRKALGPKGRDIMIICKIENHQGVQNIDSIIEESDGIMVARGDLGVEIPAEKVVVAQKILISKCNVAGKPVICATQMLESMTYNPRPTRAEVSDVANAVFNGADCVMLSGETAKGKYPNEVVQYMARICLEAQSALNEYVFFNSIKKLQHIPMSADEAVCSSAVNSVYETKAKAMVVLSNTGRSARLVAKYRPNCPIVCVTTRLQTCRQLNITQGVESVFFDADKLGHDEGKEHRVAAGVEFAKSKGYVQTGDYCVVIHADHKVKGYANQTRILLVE
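Pyruvate kinase activity monitored as ATP production (luciferase luminescence). Conditions: 0.1 nM enzyme, 0.5 mM PEP, 0.1 mM ADP, 1 h, RT; normalized against uninhibited and no-enzyme wells.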
RE007 growth inh – qHTS Assay for Inhibitors of the HIV-1 protein Vpr. hit rate 0.21% among 360,000. S. pombe RE007 Vpr strain, BacTiter-Glo ATP luminescence, 24 h. AID 651644, 2012. Potency, µM (highest dose often 92.2 µM), for the others: at the highest dose activity change, negative = less growth, hits mostly inhibitors; active = well fitted falling curve with a large enough effect; inconclusive = small, poorly fitted or top-dose-only effect; inactive = no such curve, though single readings can be large or run the other way; also: nearly all actives have a fitted effect of over 50% in size
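Fission yeast strain RE007, carrying one chromosomally integrated HIV-1 vpr copy, was seeded at OD 0.01 in PMG+AL medium with 23 nL pinned compound. After 24 h at 30 °C and 99% humidity, viability was read by BacTiter-Glo luminescence.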
Sm TGR inh – qHTS Assay for the Inhibitors of Schistosoma Mansoni Peroxiredoxins; Schistosoma mansoni thioredoxin glutathione reductase (TGR), Q962Y6; Potency, µM (titrated, usually from 114 µM), for inactives: at the highest dose activity change, negative = inhibition, hits mostly inhibitors; hit rate 3% among 360,000; purified TGR, DTNB reduction, TNB absorbance 405 nm; also: nearly all actives have a fitted effect of over 60% in size
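First, TGR (20 nM dispensed) and NADPH were mixed with compound. Second, a 15 min room-temperature incubation followed. Third, further NADPH and then DTNB were added to start the reaction. Finally, TNB absorbance was monitored kinetically.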
* hit, by the source's call; ? = inconclusive; . = no result given; [ ] = another dose, or the depositor's remark. Most compounds without a hit are left out; they make up all but 3.3% or so of the library. Unless noted, calls follow the shape of the dose curve; as a rule, active = well fitted curve in the direction sought with a large enough effect; inconclusive = small, poorly fitted or top-dose-only effect, or another doubt; inactive = no such curve, though single readings can be large; an effect the other way counts as inactive or inconclusive. % is scaled to controls: 0 for no effect and ±100 for the full control effect; potency is read from the fitted curve at half-maximal effect.

SMILES	Tb PYK inh	FBPA Giardia inh	LmPK inhibitor	RE007 growth inh	Sm TGR inh
O=C1Nc2ccccc2/C1=N\N=C\C1=C(N2CCOCC2)C(=C\c2ccccc2)/CC1	.	-20.9%	?	.	44.7µM*
Cn1c(NCC(O)c2ccccc2)nc2c1c(=O)n(Cc1ccc(Cl)c(Cl)c1)c(=O)n2C (stereo unspecified)	2.1%	.	.	21.4%	.
COc1ccc(OC)c2sc(N3CCc4ccccc4C3)nc12	-0.1%	-14.3%	1.8%	9.9%	-3.3%
c1ccc(-c2noc(-c3ccc4c(c3)OCO4)n2)cc1	-14.9%	4.3%	15.8µM*	5.1%	.
Cc1oc(-c2ccc3c(c2)OCCO3)cc1C(=O)NCC(=O)O	-20.1%	-0.3%	-0.6%	-0.3%	-4.6%
Clc1ccc(-n2ncc3c(NCc4ccco4)ncnc32)cc1	.	-10.7%	-2.2%	7.8%[3.69 µM]	0.0%
Cc1ccc(O)c(C2=Nc3ccccc3N=C(c3cccc(F)c3)C2)c1	.	.	.	.	-6.0%
Cc1cc(C(=O)CN2C(=O)C3CC=CCC3C2=O)c(C)n1-c1ccccc1 (stereo unspecified)	3.2%	-3.6%	-6.4%	-3.5%	-10.5%
COc1ccc(C2c3ccc4ccccc4c3Oc3ncn(CCN4CCOCC4)c(=N)c32)cc1 (stereo unspecified)	-7.7%	3.1%	5.2%	23.5%	0.4%
Cc1nnc(N/N=C/c2ccccc2O)n1N	0.1%	7.06µM*	-0.7%	0.3%	-0.3%
Cn1cc(C(C[N+](=O)[O-])c2ccccc2)c2ccccc21 (stereo unspecified)	2.1%	18.0%	7.4%	-0.2%	-30.9%
CSc1oc(-c2ccc(F)cc2)nc1S(=O)(=O)c1ccc(Br)cc1	1.0%	.	.	.	8.5%
Cn1cccc1/C=N/n1c(-c2ccccc2)n[nH]c1=S	?	-12.6%	7.94µM*	18.3%	6.5%
COc1ccc(C(=O)c2no[n+]([O-])c2C(=O)c2ccc(OC)cc2)cc1	-11.0%	?	8.5%	?	0.355µM*
Cc1occc1C(=O)Nc1cccc2ccccc12	-11.1%	-13.0%	25.1µM*	?	-30.6%
CNC(=O)CN1C(=O)c2cccc3cccc1c23	-3.8%	-6.1%	0.8%	8.6%	4.2%
CCCOc1ccc(-c2csc(N)n2)cc1[N+](=O)[O-]	-8.8%	4.4%	-0.1%	?	1.0%
O=C(CCNc1ccc(F)cc1)c1cccc([N+](=O)[O-])c1	-6.3%	17.8%	5.7%	17.8µM*	0.501µM*
CC(=O)NN1C(=O)/C(=C\c2ccccc2)SC1=S	5.5%	.	0.4%	.	10.1%
CCC(=O)Nc1ccc(C(=O)CN2CCC(C)CC2)cc1	.	-13.6%	12.5%	.	31.6µM*
COc1ccc(CN2CCC(Oc3ccc(C(=O)NCc4ccccn4)cc3)CC2)c(F)c1	-1.0%	10.2%	-2.1%	-15.8%	-28.2%
c1ccc(Cc2noc(CN3CCCN(C4Cc5ccccc5C4)CC3)n2)cc1	8.6%	-8.2%	0.0%	-6.3%	25.1µM*
CCOc1c(Cl)cc(CNc2ccc(N3CCCC3)cc2)cc1OC	?	?	-0.6%	-17.5%	12.6µM*
CCCCOC(=O)c1ccc(NC(=O)C(=O)NCc2ccncc2)cc1	-1.7%	5.9%	1.4%	2.9%	-19.5%
COCCN(CCOC)Cc1c(O)ccc2c1O/C(=C\c1ccc(C)o1)C2=O	0.4%	?	-2.8%	3.7%	1.78µM*
SMILES	Tb PYK inh	FBPA Giardia inh	LmPK inhibitor	RE007 growth inh	Sm TGR inh
O=C(Cc1ccc(S(=O)(=O)N2CCOCC2)s1)Nc1nc2c(s1)CCCC2	6.2%	15.8µM*	-0.6%	-8.0%	?
Cc1occc1C(=O)Nc1ccccc1NC(=O)c1ccoc1C	-9.2%	.	.	-5.5%	.
O=C(CSCc1ccccc1)N1CCN(C(=O)c2ccco2)CC1	1.1%	5.2%	-0.1%	10.0%	44.7µM*
COc1ccc(-n2nnnc2SCC(=O)NCc2ccco2)cc1OC	-1.6%	4.0%	5.1%	-7.5%	-9.4%
CCc1nn2c(=O)cc(COC(=O)c3ccc(NC(=O)C4CCCCC4)cc3)nc2s1	-4.2%	.	.	.	5.9%
COC(=O)c1ccccc1NC(=O)CSc1nc(C)cc(C)n1	-5.6%	-0.3%	-14.7%	5.1%	7.4%
COc1cc(C(O)C(=O)O)ccc1O (stereo unspecified)	-1.9%	?	.	-2.3%[18.4 µM]	10µM*
CCNC(=O)c1cc(Br)ccc1Cl	-1.0%	-0.3%	6.0%	4.7%	-9.5%
O=C(c1cccs1)c1no[n+]([O-])c1C(=O)c1cccs1	-12.8%	3.97µM*	21.0%	28.2µM*	0.1µM*
CSc1nnc(N2C(=O)C(O)=C(C(=O)c3ccco3)C2c2ccc(F)cc2)s1 (stereo unspecified)	1.8%	.	0.9%	9.8%	50.1µM*
Nc1ccc(C(=O)Nc2ccc3nc(-c4ccncc4)[nH]c3c2)cc1	-0.8%	-5.4%	-0.8%	3.8%	.
N#Cc1c(/N=C/N2CCOCC2)sc2c1CCCCC2	-1.0%	-2.5%	-15.6%	26.8%	-10.1%
Cc1ccc(S(=O)(=O)N2CCOCC2)cc1C(=O)OCC(=O)c1ccc(Br)cc1	4.7%	.	.	11.7%	-10.2%
Cn1ncc2cc(NC(=S)NC(=O)c3ccccc3)ccc21	-1.6%	-9.4%	0.9%	4.9%	17.8µM*
COc1ccc(NC(=O)c2nc[nH]c2C(=O)NCC(=O)OC(C)(C)C)cc1	2.3%	?	2.8%	-8.0%	6.9%
C=CCN1CC[C@]23c4c5ccc(O)c4OC2C(=O)CC[C@]3(O)C1C5 (stereo partly specified)	.	-6.6%	.	.	.
CC1CN(c2nc3ccccc3nc2SCC(=O)Nc2ccc(F)cc2)CC(C)O1 (stereo unspecified)	-1.3%	1.2%	0.4%	0.0%	-12.9%
CNNC	.	11.2µM*	.	.	.
COCCn1c(=S)[nH]c2cc(C(=O)N3CCN(c4ccc(F)cc4)CC3)ccc2c1=O	-13.9%	-6.8%	8.2%	-0.9%	-1.5%
COc1cc(C2/C(=C(/O)c3ccc(OCC(C)C)cc3)C(=O)C(=O)N2CCN(C)C)ccc1O (stereo unspecified)	-5.5%	-6.4%	-2.7%	12.4%	44.7µM*
O=C1CC(NNc2ccccc2)C(=O)N1c1ccc(N2CCCCC2)cc1 (stereo unspecified)	-3.2%	-6.5%	1.3%	-15.6%	44.7µM*
CCc1ccc(-c2cc(C)no2)cc1S(=O)(=O)N1CCN(C(=O)c2ccco2)CC1	-2.4%	5.5%	6.5%	6.8%	44.7µM*
CCOC(=O)C1CCN(C(=O)CSCc2nc(-c3ccc(OCC)cc3)oc2C)CC1	0.5%	3.0%	0.4%	6.7%	-17.5%
